Screening data: PubChem BioAssay, Broad Institute
Pf Dd2 growth – inhibitors of Plasmodium falciparum Dd2 growth; 94,000 compounds, 2.3% hits; P. falciparum Dd2 growth, SYBR Green, 72 h; hits give low values; activity change, % at 10 µM; in the data active = activity change below about -80%; inconclusive = no clear call, values can overlap the other calls
Tcruzi prolif – inhibitors of T. cruzi proliferation | T. cruzi beta-gal in NIH3T3, GalScreen luminescence, 90 h | AID 624255 | 77,000 compounds, 5.9% hits | inhibition, % at 8.34 µM;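 active = mean inhibition above about 93%, with at least 55% of replicates each passing it, limit read from the data, passing the limit was not always enough; inconclusive = only one of those two conditions holds; inactive = neither condition holds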
C diff growth – blocks growth of Clostridium difficile; growth activity, negative = inhibition, % at 16 µg/mL (by protocol); 86,000 compounds, 0.25% hits; Clostridium difficile clinical isolate growth, OD600, 24 h; hits give low values;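 active = mean growth activity at or below -80% and every replicate also at or below -80%; inconclusive = mean at or below -80% but some replicate above -80%; inactive = mean growth activity above -80%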;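 also: 0% = DMSO wells and -100% = levofloxacin 16 µg/mL wells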
Numbers without * were called inactive; ? = inconclusive; . = not tested or not shown; ! = not active in a repeat. Only some compounds are listed: those with a hit (about 6.8% of all), similar ones and a draw of the others.

SMILES	Pf Dd2 growth	Tcruzi prolif	C diff growth
C[C@H](CO)N1C[C@H](C)[C@H](CN(C)C(=O)Nc2ccc(N3CCCCC3)cc2)OCc2cnnn2CCCC1=O	-6	-24	-5
COc1ccc(NC(=O)Nc2ccc3c(c2)C(=O)N([C@@H](C)CO)C[C@H](C)[C@@H](CN(C)C(=O)CCC(F)(F)F)OCCCC[C@@H](C)O3)cc1	-13	76	-8
COc1ccc2c3c([nH]c2c1)[C@H](CO)N(Cc1ccc(Cl)cc1)CC31CCN(Cc2nccs2)CC1	-93*	.	5
CCCN1[C@@H]2c3ccc(C4=CCCC4)c(=O)n3C[C@@H]2[C@@H](CO)[C@@H]1C(=O)NCCCN(C)C	8	39	0
COc1ccc2c3c(n(C)c2c1)[C@H](CO)NCC31CN(Cc2ccc(-c3ccccn3)cc2)C1	-88*	.	6
COC(=O)C[C@H]1CC[C@@H]2[C@@H](COc3ccc(NC(=O)c4ccc(F)c(F)c4)cc3C(=O)N2C)O1	0	-4	-4
COc1ccc2c3c([nH]c2c1)[C@H](CO)N(Cc1ccccc1F)CC31CN(C(=O)C2CCCC2)C1	-87*	.	2
COCC(=O)Nc1ccc2c(c1)OC[C@H](C)N(C(C)=O)C[C@@H](C)[C@H](OC)CN(C)C2=O	.	-37	-2
Cc1noc(C)c1S(=O)(=O)N(C)C[C@H]1OCCCC[C@H](C)Oc2ccc(NC(=O)c3ccccc3)cc2C(=O)N([C@H](C)CO)C[C@H]1C	-77	37	1
COc1ccc2c3c(n(C)c2c1)[C@@H](CO)N(Cc1cccc(Cl)c1)CC31CCN(C(C)=O)CC1	-38	.	-1
O=C(Cc1ccncc1)NCC[C@@H]1CC[C@H](NC(=O)C2CC2)[C@H](CO)O1	-6	.	3
C[C@@H]1CN([C@@H](C)CO)C(=O)c2cc(NS(=O)(=O)c3ccc(Cl)cc3)ccc2O[C@@H](C)CCCCO[C@@H]1CN(C)Cc1ccc2c(c1)OCO2	-65	86	.
CCC(=O)Nc1ccc2c(c1)C(=O)N(C)C[C@H](OC)[C@H](C)CN(CCc1ccccc1)[C@H](C)CO2	4	1	.
C[C@H]1CCCCO[C@@H](CN(C)Cc2ccc(C(=O)O)cc2)[C@@H](C)CN([C@@H](C)CO)C(=O)c2cc(NC(=O)c3ccccc3)ccc2O1	-32	48	-2
CC(C)NC(=O)N(C)C[C@@H]1Oc2c(NC(=O)Nc3ccccc3)cccc2C(=O)N([C@@H](C)CO)C[C@@H]1C	42	58	3
C[C@@H]1CN([C@H](C)CO)C(=O)c2cccc(NC(=O)CCCCCC(=O)Nc3ccccc3N)c2O[C@@H]1CN(C)Cc1ccc(Cl)c(Cl)c1	-91*	.	-8
O=C(C[C@@H]1C=C[C@@H](NC(=O)C2CC2)[C@H](CO)O1)Nc1nccs1	0	88	.
Cc1noc(C)c1NC(=O)Nc1ccc2c(c1)CC(=O)N([C@H](C)CO)C[C@H](C)[C@H](CN(C)S(=O)(=O)c1cccs1)O2	19	-33	-1
C/C=C/c1ccc2c(c1)O[C@H](CN(C)C(=O)NC(C)C)[C@H](C)CN([C@H](C)CO)S2(=O)=O	13	22	8
C[C@@H]1CN([C@H](C)CO)C(=O)c2cc(NC(=O)c3ccncc3)ccc2O[C@@H](C)CCCCO[C@H]1CN(C)Cc1ccc(Cl)c(Cl)c1	-86*	.	13
C[C@H](CO)N1C[C@H](C)[C@H](CN(C)S(=O)(=O)c2ccccc2F)Oc2cc(-c3ccncc3)ccc2S1(=O)=O	-36	.	7
C[C@@H]1CN([C@H](C)CO)C(=O)c2cccc(NC(=O)C3CCOCC3)c2O[C@H]1CN(C)Cc1ccc(-c2ccccc2)cc1	-84*	71	0
CCCN(C)C[C@H]1OCCCC[C@@H](C)Oc2ccc(NS(=O)(=O)c3ccc(C)cc3)cc2C(=O)N([C@@H](C)CO)C[C@H]1C	-86*	55	6
C[C@H](CO)N1C[C@H](C)[C@H](CN(C)Cc2ccc(C(F)(F)F)cc2)Oc2c(NS(=O)(=O)c3ccccc3)cccc2C1=O	-27	53	5
CO[C@@H]1CC[C@@H]2CCOc3c(C#N)cccc3C(=O)N(C)[C@H](C)C(=O)N(C)C[C@H]1O2	.	36	1
SMILES	Pf Dd2 growth	Tcruzi prolif	C diff growth
COc1ccccc1NC(=O)N1CCCCN2[C@@H](CO)[C@H](c3ccc(C#CC4CCCC4)cc3)[C@@H]2C1	-83*	-3	56
C[C@@H]1CN([C@@H](C)CO)C(=O)c2cc(C#CC3(O)CCCC3)cnc2O[C@H]1CN(C)Cc1cccnc1	32	-39	1
C[C@@H]1CN([C@@H](C)CO)C(=O)c2cccc(NC(=O)Nc3ccc(C(F)(F)F)cc3)c2O[C@@H]1CN(C)Cc1ccc(C(F)(F)F)cc1	-26	84	-103*
Cc1ccc(-c2ccc([C@H]3[C@H](CO)N4CCCCN(S(=O)(=O)c5cccc(C)c5)C[C@@H]34)cc2)cc1	-49	55	50
C[C@@H]1CN([C@@H](C)CO)C(=O)c2cccc(NC(=O)Nc3ccc(F)cc3)c2O[C@@H]1CN(C)Cc1ccc(C(F)(F)F)cc1	-48	54	-92*
O=C(c1ccccn1)N1CC[C@@H]2[C@@H](CO)Nc3ccc(-c4cccc(F)c4)cc3[C@@H]21	7	31	-7
C/C=C/c1ccc(C2[C@@H]3CN(C(=O)Nc4ccc(C(F)(F)F)cc4)C[C@H]2N3)cc1 (stereo partly specified)	-82*!	.	0
COc1ccccc1C#Cc1ccc2c(c1)O[C@H](CN(C)C)[C@@H](C)CN([C@H](C)CO)S2(=O)=O	-41	.	1
N#Cc1cccc(-c2ccc3c(c2)[C@@H]2[C@@H](CCN2Cc2ccc4c(c2)OCO4)[C@@H](CO)N3)c1	-55	22	-98*
COc1ccc(CN(C)C[C@@H]2Oc3c(NC(=O)Nc4ccc(C(F)(F)F)cc4)cccc3C(=O)N([C@H](C)CO)C[C@H]2C)cc1	4	.	2
C[C@H]1CCCCO[C@@H](CN(C)C(=O)C2CCCCC2)[C@@H](C)CN([C@@H](C)CO)C(=O)c2cc(NC(=O)c3ccncc3)ccc2O1	-81*	18	-3
C[C@H](CO)N1C[C@H](C)[C@@H](CN(C)Cc2ccccc2)Oc2ncc(-c3cccc(F)c3)cc2C1=O	-2	-12	-2
COc1ccc2c3c(n(C)c2c1)[C@@H](CO)N(C(=O)c1ccc(F)cc1)CC31CCN(C(=O)c2ccc(F)cc2)CC1	-86*	.	6
COc1ccc2c3c([nH]c2c1)[C@@H](CO)N(C(=O)c1cccc(F)c1)CC31CCN(C(=O)c2ccccc2)CC1	-88*	.	4
